{"source": "PubChem BioAssay AID463190", "about": "(Sanford-Burnham Center for Chemical Genomics, 2010)", "note": "The campaign covered roughly 330,000 compounds. About 7,300 (2.2%) were called active.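 Rule for the calls: active = inhibition of at least 40%; inactive = the rest.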 Only a selection was taken, and actives are over-represented in it overall."}
{"test": "growth inhibitors of tim10-1 mutant yeast, primary screen, luminescence, uHTS (AID 463190);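 note: mutant grown at 25 °C; 0% = DMSO wells with yeast and 100% = wells holding no yeast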", "settings": "S. cerevisiae tim10-1 ts strain growth, BacTiter-Glo, 24 h; at 20 µM; active compounds read high"}
{"smiles": "S=c1[nH]nc(CSCc2ccc(Cl)cc2Cl)n1-c1ccccc1", "inhibition": "41.3% (active)"}
{"smiles": "O=C(Oc1cccc(C(=S)N2CCOCC2)c1)c1cccc(Cl)c1", "inhibition": "39.2% (inactive)"}
{"smiles": "O=C(NCc1ccc2c(c1)OCO2)C(=O)NCC1OCCN1S(=O)(=O)c1ccc(F)cc1", "note": "(configuration not stated)", "inhibition": "-2.49% (inactive)"}
{"smiles": "CCC(C(=O)NC1CCCC1)N(C(=O)Cn1nnc(-c2ccc(C)o2)n1)c1ccc(OC)c(OC)c1", "note": "(configuration not stated)", "inhibition": "18.2% (inactive)"}
{"smiles": "C/C(=N\\NC(=S)NCc1ccccc1)C1CCCCC1", "inhibition": "42.6% (active)"}
{"smiles": "CCCCNCc1ccc(SC)cc1", "inhibition": "-1.78% (inactive)"}
{"smiles": "COc1ccc(C(=O)c2c3ccc([N+](=O)[O-])cc3[n+]([O-])n2CCCN)cc1", "inhibition": "1.86% (inactive)"}
{"smiles": "CCOC(=O)c1ccc(N=C2SC(C(=O)NC)CC(=O)N2CCc2ccccc2)cc1", "note": "(configuration not stated)", "inhibition": "8.86% (inactive)"}
{"smiles": "O=C(O)c1cccnc1Sc1ncnc2sc3c(c12)CCC3", "inhibition": "-4.59% (inactive)"}
{"smiles": "Cc1cccc(N=Nc2c(C)[nH]n(-c3ccccc3)c2=O)c1", "inhibition": "20.1% (inactive)"}
{"smiles": "CCCCCCC(=O)Nc1nc(C)c(-c2csc(Nc3cc(Cl)ccc3OC)n2)s1", "inhibition": "3.74% (inactive)"}
{"smiles": "O=C(NN=Cc1ccc(N2CCOCC2)cc1)c1cc2ccccc2cc1O", "inhibition": "0.793% (inactive)"}
{"smiles": "Cn1c(N)c(C(=O)COC(=O)/C=C/c2cccc(C(F)(F)F)c2)c(=O)n(C)c1=O", "inhibition": "17.7% (inactive)"}
{"smiles": "COc1ccc(Nc2nc(N)nc(CSC(=S)N3CCC(C)CC3)n2)cc1", "inhibition": "46.2% (active)"}
{"smiles": "Cc1ccc(SCC2=NNC(=O)C2)cc1", "inhibition": "33.5% (inactive)"}
{"smiles": "Cc1ccc(S(=O)(=O)N(Cc2cccc([N+](=O)[O-])c2)C(=O)N2CCN(C)CC2)cc1", "inhibition": "26.5% (inactive)"}
{"smiles": "O=c1c2cc(-c3ccccc3)sc2nc2n1N=C(c1cccs1)CS2", "inhibition": "20.5% (inactive)"}
{"smiles": "CN(C)S(=O)(=O)c1ccc(C(=O)NCC2(N3CCOCC3)CCCCC2)cc1", "inhibition": "-9.36% (inactive)"}
{"smiles": "O=c1c(-c2ccc3c(c2)OCCO3)c(C(F)(F)F)oc2cc(O)cc(O)c12", "inhibition": "44% (active)"}
{"smiles": "CCCCCCCC(=O)NC(Nc1ccccc1OC)C(Cl)(Cl)Cl", "note": "(configuration not stated)", "inhibition": "-1.41% (inactive)"}
{"smiles": "CC(C)OC(=O)c1sc2nc3c(cc2c1N)C(=O)CCC3", "inhibition": "-8.03% (inactive)"}
{"smiles": "Cc1cc2cc(CNC(=O)c3cccs3)ccc2[nH]1", "inhibition": "-2.64% (inactive)"}
{"smiles": "CC(C)(C)c1ccc(CN2C(=O)c3ccccc3S2(=O)=O)cc1", "inhibition": "15% (inactive)"}
{"smiles": "COc1ccc(-c2cc(C(=O)Nc3ccccc3O)c3ccccc3n2)cc1", "inhibition": "11.2% (inactive)"}
{"smiles": "CCCNC(=O)CCn1cc(-c2ccc(OC)cc2)nc1CCN", "inhibition": "-4.9% (inactive)"}
{"smiles": "COc1ccc(/C(C)=N/NC(=O)c2ccc3nc[nH]c3c2)cc1", "inhibition": "52.3% (active)"}
{"smiles": "CN(C)CCCO/N=C(\\c1ccccc1)c1ccncc1", "inhibition": "-3.73% (inactive)"}
{"smiles": "O=c1cccc(-c2ccc(Br)cc2)o1", "inhibition": "4.04% (inactive)"}
{"smiles": "COc1ccc(-c2c(C#Cc3ccccc3)c3ccccc3n2C)cc1", "inhibition": "14.3% (inactive)"}
{"smiles": "COCCNC(=O)/C(C#N)=C/c1cccc(OCc2ccccc2)c1", "inhibition": "52.7% (active)"}
{"smiles": "Cc1cc(Nc2ccccc2)n(CCC#N)n1", "inhibition": "-11.5% (inactive)"}
{"smiles": "Clc1ccc(Cl)c(Oc2ccc(Oc3nc(Cl)ccc3Cl)cc2)n1", "inhibition": "9.8% (inactive)"}
